Source: PubChem BioAssay AID1159580 (chemical genetic matrix, 2015)
Values joined by “and” are separate entries in the source; they are usually repeats but may differ in a detail not shown here. Identical values can stand only once. Out of some 5,500 compounds screened, about 2,000 (36%) were called active. Not shown: some 18% with an inconclusive outcome. Rule as the data show it: active = normalized growth mostly below about 0.91 (no sharp cut-off); inconclusive = no clear call, values can overlap the other calls; inactive = mostly above about 0.92. Some of the results follow.

Test: chemical genetic growth profiling, strain panel (AID 1159580);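 also: tested at 20 µM; growth read once vehicle control cultures reached saturation at 30 °C; 1 = growth at the plate median or of vehicle wells; lower values mean less growth of the strain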
Details: S. cerevisiae deletion strains, growth OD

Measured: normalized growth

CC(=O)N[C@@H](CC(C)C)C(=O)O
inactive: locus YAL013W, strain DEP1, stronger effect = lower value 0.983 | locus YAL021C, strain ccr4, stronger effect = lower value 1 | locus YAL026C, strain drs2, stronger effect = lower value 0.989 | locus YAL030W, strain snc1, stronger effect = lower value 1 | locus YBL061C, strain skt5, stronger effect = lower value 0.986 | locus YBR009C, strain hhf1, stronger effect = lower value 0.99 | locus YBR021W, strain FUR4, stronger effect = lower value 1 | locus YBR023C, strain chs3, stronger effect = lower value 1 | locus YBR171W, strain sec66, stronger effect = lower value 0.981 | locus YBR229C, strain ROT2, stronger effect = lower value 0.996 | locus YBR231C, strain swc5, stronger effect = lower value 0.972 | locus YBR279W, strain paf1, stronger effect = lower value 1 | locus YCL011C, strain gbp2, stronger effect = lower value 1.01 | locus YCL016C, strain dcc1, stronger effect = lower value 0.995 | locus YCL029C, strain bik1, stronger effect = lower value 0.97 | locus YCL069W, strain vba3, stronger effect = lower value 0.996 | locus YCR088W, strain abp1, stronger effect = lower value 1 | locus YDL005C, strain med2, stronger effect = lower value 0.991 | locus YDL035C, strain GPR1, stronger effect = lower value 0.985 | locus YDL040C, strain nat1, stronger effect = lower value 0.988 | locus YDL074C, strain BRE1, stronger effect = lower value 1.02 | locus YDL101C, strain DUN1, stronger effect = lower value 0.994 | locus YDL134C, strain PPH21, stronger effect = lower value 0.987 | locus YDL185W, strain tfp1, stronger effect = lower value 0.944 | locus YDL192W, strain arf1, stronger effect = lower value 0.986 | locus YDR001C, strain nth1, stronger effect = lower value 1 | locus YDR069C, strain doa4, stronger effect = lower value 0.971 | locus YDR101C, strain arx1, stronger effect = lower value 0.989 | locus YDR137W, strain rgp1, stronger effect = lower value 1 | locus YDR150W, strain NUM1, stronger effect = lower value 0.983 | locus YDR159W, strain sac3, stronger effect = lower value 0.961 | locus YDR162C, strain NBP2, stronger effect = lower value 0.981 | locus YDR195W, strain ref2 0.948 | locus YDR297W, strain sur2, stronger effect = lower value 0.991 | locus YDR318W, strain mcm21, stronger effect = lower value 0.97 | locus YDR334W, strain swr1, stronger effect = lower value 0.989 | locus YDR335W, strain msn5, stronger effect = lower value 0.987 | locus YDR388W, stronger effect = lower value 0.989 | locus YDR392W, strain spt3, stronger effect = lower value 1.02 | locus YDR502C, strain sam2, stronger effect = lower value 0.972 | locus YEL003W, strain gim4, stronger effect = lower value 0.989 | locus YEL037C, strain rad23, stronger effect = lower value 0.994 | locus YEL061C, strain CIN8 (second series), stronger effect = lower value 0.986 | locus YEL061C, strain CIN8, stronger effect = lower value 0.993 | locus YER015W, strain faa2, stronger effect = lower value 0.993 | locus YER016W, strain bim1, stronger effect = lower value 1.01 | locus YER110C, stronger effect = lower value 0.97 | locus YER111C, strain swi4, stronger effect = lower value 0.988 | locus YER155C, strain BEM2 (second series), stronger effect = lower value 0.98 | locus YER155C, strain BEM2, stronger effect = lower value 0.992 | locus YER167W, strain BCK2, stronger effect = lower value 0.98 | locus YFR010W, strain ubp6, stronger effect = lower value 0.98 | locus YGL078C, strain dbp3, stronger effect = lower value 0.975 | locus YGL086W, strain mad1, stronger effect = lower value 0.996 | locus YGL167C, strain pmr1, stronger effect = lower value 0.972 | locus YGL173C, strain kem1, stronger effect = lower value 0.97 | locus YGL227W, strain vid30, stronger effect = lower value 0.98 | locus YGL240W, strain doc1, stronger effect = lower value 0.972 | locus YGL248W, strain PDE1, stronger effect = lower value 1.01 | locus YGL253W, strain hxk2, stronger effect = lower value 0.986 | locus YGR135W, strain pre9, stronger effect = lower value 0.945 | locus YGR252W, strain gcn5, stronger effect = lower value 1 | locus YHR013C, strain ard1, stronger effect = lower value 1.01 | locus YHR027C, strain rpn1, stronger effect = lower value 1 | locus YHR030C, strain SLT2, stronger effect = lower value 0.975 and 1.04 | locus YHR079C, strain IRE1 (second series), stronger effect = lower value 0.985 | locus YHR079C, strain IRE1, stronger effect = lower value 1.02 | locus YHR094C, strain hxt1, stronger effect = lower value 0.984 | locus YHR129C, strain ARP1, stronger effect = lower value 0.992 | locus YHR142W, strain chs7, stronger effect = lower value 0.992 | locus YHR200W, strain rpn10, stronger effect = lower value 0.978 | locus YIL066C, strain RNR3, stronger effect = lower value 1.01 | locus YIL073C, strain SPO22, stronger effect = lower value 0.849 | locus YIL125W, strain kgd1, stronger effect = lower value 0.992 | locus YIR030C, strain dcg1, stronger effect = lower value 0.969 | locus YJL092W, strain hpr5, stronger effect = lower value 0.989 | locus YJL095W, strain BCK1 (second series), stronger effect = lower value 0.98 | locus YJL095W, strain BCK1, stronger effect = lower value 1.04 and 1.03 | locus YJL115W, strain asf1, stronger effect = lower value 1 | locus YJL129C, strain trk1, stronger effect = lower value 0.959 | locus YJL134W, strain LCB3, stronger effect = lower value 0.984 | locus YJL154C, strain vps35, stronger effect = lower value 0.994 | locus YJL164C, strain tpk1, stronger effect = lower value 1.01 | locus YJL166W, strain qcr8, stronger effect = lower value 0.972 | locus YJL168C, strain set2, stronger effect = lower value 0.997 | locus YJL187C, strain SWE1 (second series), stronger effect = lower value 1.02 | locus YJR043C, strain POL32, stronger effect = lower value 1.02
